Data taken from PubChem BioAssay.
The source made the active and inactive calls.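 The calls were made as follows, unless noted: active = fluorescence slope higher than the sample average by over 3 SD (cut at about -0.22 in these data, passing the limit was not always enough); inactive = the rest.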

How the values were obtained:
[1] = inhibitors of TNFa-induced NFkB p65 translocation, primary screen, imaging, HUVEC, MLSMR starter and 10KST1 sets (AID 438;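 active = inhibition above 20% together with a positive visual image hit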;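 also: compound added about 3h40 before a 20 min TNFalpha stimulation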;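 as to inhibition: signal is the nuclear over cytoplasmic p65 intensity ratio per well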); conditions: HUVEC TNFa-induced p65 nuclear translocation; cell count: measured here: nuclei count (cytotoxicity indicator), at 2.08 µM; inhibition: at 2 µM, stronger effect = higher value, 0% TNFa-plus-vehicle, 100% no-TNFa wells
[2] = inhibitors of mutant huntingtin aggregation, primary screen, imaging, exon1htt(103Q)mCFP cells, high-content imaging (AID 483;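 active = visual image review flags a hit and inhibition of aggregation exceeds 20%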;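 also: compound exposure lasted 3 days before fixation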;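 as to nuclei count: percent of the per-plate median nuclei count of sample wells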); conditions: exon1htt(103Q)mCFP cell line, aggregate imaging, at 2 µM; inhibition of aggregation: stronger effect = higher value; nuclei count: measured here: cell count, toxicity
[3] = inhibitors of E-selectin induction by TNFa, primary screen, imaging, HUVEC, immunofluorescence, MLSMR starter and 10KST1 sets (AID 487;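 active = visually confirmed hit in the image check and inhibition above 20%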;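 as to inhibition: signal is fraction of cell area covered by stained E-selectin grains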;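 as to nuclei count: 100% = median nuclei count of all wells on the same plate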); conditions: HUVEC TNFalpha-induced E-selectin immunofluorescence imaging, at 2 µM; inhibition: stronger effect = higher value; nuclei count: measured here: cell number, toxicity
[4] = biological target: Voltage-gated potassium channel subunit beta-2 (Rattus norvegicus) (UniProt P62483); test: KvBeta enzyme negative modulators, primary screen, biochemical, NADPH fluorescence (AID 622); conditions: recombinant KvBeta, 4-cyanobenzaldehyde reduction, at 10 µM, stronger effect = higher value;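 also: slope of raw intensity against log time taken from 70 to 1610 s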
Chain of Voltage-gated potassium channel subunit beta-2 (Rattus norvegicus) (P62483 whole entry, looked up): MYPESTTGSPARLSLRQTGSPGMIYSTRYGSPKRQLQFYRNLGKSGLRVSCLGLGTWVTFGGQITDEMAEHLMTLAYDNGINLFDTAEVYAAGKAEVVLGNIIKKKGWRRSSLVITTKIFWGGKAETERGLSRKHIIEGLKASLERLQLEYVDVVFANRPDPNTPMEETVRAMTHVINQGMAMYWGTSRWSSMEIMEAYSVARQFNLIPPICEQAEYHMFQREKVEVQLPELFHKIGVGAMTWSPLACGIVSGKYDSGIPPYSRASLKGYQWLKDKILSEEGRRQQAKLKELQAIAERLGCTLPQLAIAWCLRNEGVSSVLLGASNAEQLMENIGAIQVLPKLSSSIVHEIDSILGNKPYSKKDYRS

[5] = biological target: Voltage-gated potassium channel subunit beta-2 (Rattus norvegicus) (UniProt P62483); test: KvBeta positive modulators, primary screen, biochemical, NADPH fluorescence (AID 623;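 active = NADPH fluorescence slope more negative than the mean of all samples by about 3 SD, 99.7% confidence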;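 also: fluorescence intensity change per second fitted from 20 to 320 s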); conditions: Recombinant KvBeta, NADPH fluorescence decrease slope, 10 min; at 10 µM; stronger effect = lower value
[6] = biological target: Alpha-2C adrenergic receptor (Homo sapiens) (UniProt P18825); test: modulators of alpha2C/GIRK thallium flux, primary screen, cell-based, HEK293 alpha2C/GIRK1/2 (AID 624;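 active = fluorescence slope after compound addition differing from the mean of all screened samples at 99.7% confidence, in either direction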;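 also: slope of fluorescence ratio to pre-addition baseline per second over 15 to 24 s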); conditions: thallium flux BTC fluorescence, at 10 µM, actives lie on both sides
Chain of Alpha-2C adrenergic receptor (Homo sapiens) (P18825 whole entry, looked up): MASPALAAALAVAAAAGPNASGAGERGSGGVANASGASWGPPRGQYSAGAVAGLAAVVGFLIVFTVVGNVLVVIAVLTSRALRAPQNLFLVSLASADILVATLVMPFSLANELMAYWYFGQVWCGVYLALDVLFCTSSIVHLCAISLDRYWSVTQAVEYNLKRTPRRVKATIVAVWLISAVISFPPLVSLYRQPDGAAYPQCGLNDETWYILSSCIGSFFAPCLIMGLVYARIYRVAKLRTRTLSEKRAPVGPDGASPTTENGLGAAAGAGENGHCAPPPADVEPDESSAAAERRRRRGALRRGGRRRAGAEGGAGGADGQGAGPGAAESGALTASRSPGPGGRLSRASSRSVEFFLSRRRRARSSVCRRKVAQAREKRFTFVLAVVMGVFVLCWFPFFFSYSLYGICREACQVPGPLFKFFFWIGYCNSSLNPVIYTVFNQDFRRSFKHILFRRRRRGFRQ

[7] = inhibitors of Sendai virus-induced IRF3 signaling, primary screen, TLR/RLR signaling modifier project, cell-based, Sendai virus stimulus, luciferase, 10K MLSCN set (AID 602276;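 active = inhibition at or above 50% at 10 µM; inactive = inhibition below 50%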;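 also: firefly luciferase from ISG56 promoter only with Renilla not read in this screen; 0% = Sendai virus plus DMSO and 100% = medium plus DMSO without virus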); conditions: HEK293 RL24 IRF3 luciferase reporter, at 10 µM, stronger effect = higher value
[8] = inhibitors of poly I:C-induced TLR3 signaling, primary screen, cell-based, poly I:C stimulus, luciferase, 10K MLSCN set (AID 602277;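 active = inhibition of the reporter signal at or above 50%; inactive = inhibition below 50%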); conditions: HEK293-TLR3 RL24 IRF3 luciferase reporter, at 10 µM, stronger effect = higher value

SMILES	cell count [1]	inhibition [1]	inhibition of aggregation [2]	nuclei count [2] [%]	inhibition [3]	nuclei count [3] [%]	fluorescence slope [4]	NADPH fluorescence slope [5]	slope [6]	inhibition [7]	inhibition [8]
Cc1csc(NC(=O)c2cc3c(s2)-c2ccccc2OC3)n1	417	8.8% (inactive)	27.8% (inactive)	121	-27.8% (inactive)	103	-0.247 (inactive)	-1.9e-06 (inactive)	0.00681 (inactive)	-42% (inactive)	-118% (inactive)
Cn1cc(C2NC(=O)c3c(sc4c3CCCC4)N2)c2ccccc21 (centres undefined)	561	9.2% (inactive)	17.3% (inactive)	98.8	-37.2% (inactive)	112	-0.384 (inactive)	3.8e-05 (inactive)	0.00476 (inactive)	2.79% (inactive)	21.2% (inactive)
COc1cc(Cl)c(C)cc1NC(=O)COC(=O)c1cnc(C)cn1	345	3.8% (inactive)	16.5% (inactive)	95.2	-118% (inactive)	110	-0.51 (inactive)	3.8e-05 (inactive)	0.00519 (inactive)	-3.59% (inactive)	12.5% (inactive)
O=C(CN1C(=O)CCS(=O)(=O)c2ccccc21)Nc1cccc(F)c1	383	-6.8% (inactive)	-2.1% (inactive)	113	-27.1% (inactive)	135	-0.335 (inactive)	-4.5e-05 (inactive)	0.00547 (inactive)	1.07% (inactive)	10.8% (inactive)
Cc1cccc(OCCNC(=O)c2ncn[nH]2)c1	228	4.2% (inactive)	1.8% (inactive)	100	-263% (inactive)	144	-0.443 (inactive)	-1.6e-05 (inactive)	0.00209 (inactive)	5.98% (inactive)	32.3% (inactive)
Cn1c(-c2ccc(F)cc2)cnc1SCC(=O)Nc1ccccc1N1CCOCC1	458	1.4% (inactive)	53.7% (active)	63.3	-76.1% (inactive)	90.4	-0.31 (inactive)	-2.7e-05 (inactive)	0.00572 (inactive)	-29.2% (inactive)	-99% (inactive)
C=CCSc1nc(N)c2c(C)c(C)sc2n1	419	3% (inactive)	29.2% (inactive)	91.8	-20.5% (inactive)	101	-0.404 (inactive)	1.5e-05 (inactive)	0.000164 (inactive)	-7.96% (inactive)	-46.7% (inactive)
CC12CN3CC(C)(CN(C1)C3c1cc(Br)ccc1O)C2=O (centres undefined)	305	0% (inactive)	1.6% (inactive)	121	39% (inactive)	83.4	-0.474 (inactive)	-4.6e-06 (inactive)	0.00402 (inactive)	3.76% (inactive)	37.4% (inactive)
CCOc1cc(C(=O)NCc2nnc(SCC(=O)OC)n2C)cc(OCC)c1OCC	291	10% (inactive)	17% (inactive)	55.3	1.2% (inactive)	101	-0.337 (inactive)	-1.2e-05 (inactive)	0.00327 (inactive)	10.7% (inactive)	16% (inactive)
